Assay [1] has as its target Rap guanine nucleotide exchange factor 3 (Homo sapiens) (UniProt O95398). The experiment in a line: Confirmatory qHTS for antagonist of cAMP-regulated guanine nucleotide exchange factor 3 (EPAC1) (AID 1645880). Further: nearly all actives have a fitted effect of over 55% in size. Further: potency means the concentration at half of the fitted maximal effect.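 On activity, negative = inhibition: plate controls were DMSO only for no effect and full effect of the ATA control for full effect.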 The conditions noted are these: EPAC1 Rap1B-BODIPY-GDP exchange, fluorescence; activity, negative = inhibition: at 115 µM (top of the series). In short, it runs like this: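 Released BODIPY-GDP fluoresces less than Rap1-bound BODIPY-GDP; the signal is followed at 480/540 nm at 5-min intervals over 30 min, after 5 min at room temperature. Reactions contain 100 nM EPAC1, 250 nM RAP1B-BODIPY-GDP and 50 uM GDP; results are normalized to ATA and DMSO.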

For assay [2] the target is unchanged. The experiment in a line: Confirmatory qHTS for agonist of cAMP-regulated guanine nucleotide exchange factor 3 (EPAC1) (AID 1645881).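 Further: EPAC1 catalysed release of BODIPY-GDP from Rap1B seen as fluorescence loss; 100% = effect of cAMP agonist control; nearly all actives have a fitted effect of over 75% in size.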
Assay [3] addresses Rap guanine nucleotide exchange factor 4 (Homo sapiens) (UniProt Q8WZA2). Description: Confirmatory qHTS for agonist of cAMP-regulated guanine nucleotide exchange factor 4 (EPAC2) (AID 1645884). Further: on the % scale 0 is the no-effect control and ±100 the full control effect; nearly all actives have a fitted effect of over 65% in size.
Assay [4] shares this target. Description: Confirmatory qHTS for antagonist of cAMP-regulated guanine nucleotide exchange factor 4 (EPAC2) (AID 1645885). Further: on the % scale 0 is the no-effect control and ±100 the full control effect; nearly all actives have a fitted effect of over 25% in size.
The target in assay [5] is Rap guanine nucleotide exchange factor 3 (Homo sapiens) (UniProt O95398). Description: Counterscreen qHTS for antagonist of cAMP-regulated guanine nucleotide exchange factor 3 (EPAC1) (AID 1645888). Further: % of control where 0% means no effect. In short, it runs like this: (§1)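 Rap1B–BODIPY-GDP (250 nM) with 50 uM GDP; compounds pin-transferred to 9.74 nM–152 uM final (activator) or from 7.32 nM upwards (inhibitor). Fluorescence Ex/Em 480/540 nm read at 5 and 30 min, then after adding cAMP or buffer, at room temperature.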
Chain of Rap guanine nucleotide exchange factor 3 (Homo sapiens) (O95398 whole entry, looked up): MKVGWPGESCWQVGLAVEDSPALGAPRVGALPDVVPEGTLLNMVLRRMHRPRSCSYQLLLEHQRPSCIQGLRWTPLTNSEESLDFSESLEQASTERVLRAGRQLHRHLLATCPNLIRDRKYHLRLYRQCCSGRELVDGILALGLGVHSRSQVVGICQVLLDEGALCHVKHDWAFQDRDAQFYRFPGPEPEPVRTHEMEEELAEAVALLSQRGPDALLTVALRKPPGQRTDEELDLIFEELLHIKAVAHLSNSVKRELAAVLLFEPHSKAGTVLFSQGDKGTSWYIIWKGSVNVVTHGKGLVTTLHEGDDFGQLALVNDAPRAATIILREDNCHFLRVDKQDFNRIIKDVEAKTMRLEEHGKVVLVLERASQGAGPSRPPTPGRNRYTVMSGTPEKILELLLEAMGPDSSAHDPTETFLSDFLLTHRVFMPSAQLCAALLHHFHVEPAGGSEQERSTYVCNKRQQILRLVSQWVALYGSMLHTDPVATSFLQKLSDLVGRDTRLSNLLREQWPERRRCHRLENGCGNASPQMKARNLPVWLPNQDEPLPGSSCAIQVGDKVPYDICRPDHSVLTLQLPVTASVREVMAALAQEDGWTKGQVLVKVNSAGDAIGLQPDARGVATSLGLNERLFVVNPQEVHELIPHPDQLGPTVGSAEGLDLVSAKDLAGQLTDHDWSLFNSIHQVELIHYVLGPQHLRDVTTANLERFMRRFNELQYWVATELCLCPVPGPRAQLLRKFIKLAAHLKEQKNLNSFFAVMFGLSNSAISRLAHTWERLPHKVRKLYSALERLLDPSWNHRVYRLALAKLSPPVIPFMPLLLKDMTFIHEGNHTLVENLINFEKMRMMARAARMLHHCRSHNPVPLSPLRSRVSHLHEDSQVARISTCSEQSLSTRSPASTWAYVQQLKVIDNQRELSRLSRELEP

Assay [6] has the same target. Description: Counterscreen qHTS for agonist of cAMP-regulated guanine nucleotide exchange factor 3 (EPAC1) (AID 1645889). Further: % of control where 0% means no effect; nearly all actives have a fitted effect of over 40% in size. Put shortly:
as §1

A short description of assay [7]: HepG2 viability counterscreen (readout 2: ATP content) against the NCATS DSHEA and TCM libraries (AID 1794840).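 Further: HepG2 cells exposed to substances for about 24 h; 0% is about no effect.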 In short, it runs like this: (§2)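 After HepG2 cells attach for ~4 h, substances are added and incubated ~24 h at 37C, 5% CO2. GF-AFC fluorescence then CellTiter-Glo luminescence give protease and ATP readouts.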
Assay [8] can be described thus: HepG2 viability counterscreen (readout 1: protease activity) against the NCATS DSHEA and TCM libraries (AID 1794841).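 Further: cells exposed to compounds for about 24 h before the protease read; 0% is about no effect.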 Put shortly:
as §2

Assay [9] has as its target Cytochrome P450 3A4 (Homo sapiens) (UniProt P08684). Description: qHTS for inhibitors of CYP3A4 against the NCATS DSHEA and TCM libraries (AID 1919971).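 Further: on the % scale 0 is the no-effect control and ±100 the full control effect; inhibition lowers luminescence from luciferin made by CYP3A4.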 In short, it runs like this:
(§3)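 Isoform-specific enzyme and substrate levels; enzyme-free wells as background. Reaction: 1x NADPH regenerating system, 30-45 min, room temperature, shielded from light; luminescent detection reagent added, 30 min.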

Assay [10] concerns the target Cytochrome P450 2D6 (Homo sapiens) (UniProt P10635). Description: qHTS for inhibitors of CYP2D6 against the NCATS DSHEA and TCM libraries (AID 1919972). Further: on the % scale 0 is the no-effect control and ±100 the full control effect. In short, it runs like this: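 qHTS, concentration–response format with most substances from 19.5 nM. CYP2D6 + pro-luciferin substrate, 15 min with compound, then 1x NADPH regen, 30–45 min RT dark. Glo detection 30 min, luminescence. Quinidine control.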

The target of assay [11] is Cytochrome P450 2C9 (Homo sapiens) (UniProt P11712). The experiment in a line: qHTS for inhibitors of CYP2C9 against the NCATS DSHEA and TCM libraries (AID 1919973).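 Further: luminogenic pro-luciferin CYP2C9 substrate turned into luciferin with NADPH regeneration; on the % scale 0 is the no-effect control and ±100 the full control effect.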 Put shortly: as §3
Chain of Cytochrome P450 2C9 (Homo sapiens) (P11712 whole entry, looked up): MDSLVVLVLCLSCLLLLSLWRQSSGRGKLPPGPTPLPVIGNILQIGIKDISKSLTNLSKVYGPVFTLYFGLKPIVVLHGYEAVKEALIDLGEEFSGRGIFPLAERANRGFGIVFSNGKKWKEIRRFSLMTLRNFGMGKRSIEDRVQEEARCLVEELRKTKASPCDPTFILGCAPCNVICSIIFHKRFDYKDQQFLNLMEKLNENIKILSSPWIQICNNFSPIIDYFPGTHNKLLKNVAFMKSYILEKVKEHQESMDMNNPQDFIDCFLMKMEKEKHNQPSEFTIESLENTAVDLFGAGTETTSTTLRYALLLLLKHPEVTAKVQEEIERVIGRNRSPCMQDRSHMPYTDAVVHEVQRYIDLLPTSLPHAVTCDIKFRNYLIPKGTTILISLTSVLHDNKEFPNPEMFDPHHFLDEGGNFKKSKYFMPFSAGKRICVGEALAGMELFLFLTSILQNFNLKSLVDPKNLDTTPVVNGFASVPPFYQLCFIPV
Assay [12] is described as follows: KB-3-1 P-gp reporter qHTS against the NCATS DSHEA and TCM libraries (AID 1919975). Further: 0% is about no effect. Put shortly: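 Cell viability qHTS: 500 KB-3-1 cells/well, substances in titration, ~72 h, 37C; luminescent CellTiter-Glo read.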
In assay [13] the target is Cytochrome P450 1A2 (Homo sapiens) (UniProt P05177). The experiment in a line: qHTS for inhibitors of CYPIA2 against the NCATS DSHEA and TCM libraries (AID 1919976).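 Further: light from luciferin formed by CYP1A2 from a pro-luciferin substrate; on the % scale 0 is the no-effect control and ±100 the full control effect.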 In short, it runs like this: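 Furafylline served as the plate control. Compounds met CYP1A2 and pro-luciferin substrate 15 min before NADPH regeneration solution (1x) was added; after 30-45 min at RT, P450-Glo reagent was added for 30 min and luminescence was measured.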
Chain of Cytochrome P450 1A2 (Homo sapiens) (P05177 whole entry, looked up): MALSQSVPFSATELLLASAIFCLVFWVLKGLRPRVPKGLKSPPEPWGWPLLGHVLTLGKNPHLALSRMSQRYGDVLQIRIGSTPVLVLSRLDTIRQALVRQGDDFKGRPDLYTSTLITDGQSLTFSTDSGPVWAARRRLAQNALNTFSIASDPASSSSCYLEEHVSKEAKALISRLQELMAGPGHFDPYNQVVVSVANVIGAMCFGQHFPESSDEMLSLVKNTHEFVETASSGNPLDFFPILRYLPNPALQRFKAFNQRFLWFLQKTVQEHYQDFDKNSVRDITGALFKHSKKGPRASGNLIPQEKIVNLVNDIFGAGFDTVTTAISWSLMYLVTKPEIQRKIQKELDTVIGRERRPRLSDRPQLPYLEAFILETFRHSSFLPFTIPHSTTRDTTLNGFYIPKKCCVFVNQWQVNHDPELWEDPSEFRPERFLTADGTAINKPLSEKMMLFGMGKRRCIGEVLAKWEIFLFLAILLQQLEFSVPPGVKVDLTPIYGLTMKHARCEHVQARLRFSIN

The nature of assay [14]: qHTS Counterscreen for compound interference against the NCATS DSHEA and TCM libraries (AID 1919978).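 Further: compounds preincubated with 1 µM D-luciferin or buffer before detection reagent; % of control where 0% means no effect.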 The conditions noted are these: firefly luciferase detection reagent interference, luminescence. Put shortly:
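Interference check: test samples were incubated with D-luciferin (final 1 uM) or buffer only for 15 min, room temperature, in a qHTS titration up to 39.8 uM, then developed with detection reagent and read by luminescence.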

A short description of assay [15]: Dual reporter qHTS for agonist of Pregnane X Receptor (hPXR) against the NCATS DSHEA and TCM libraries: Fluorescence readout (AID 1920058). Further: 0% is about no effect. In short, it runs like this:
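In this qHTS counter-read, reporter-bearing HepG2 cells in charcoal-stripped serum received substances for approximately 24 h before viability was assessed fluorometrically with CellTiter-Fluor.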

Assay [16] deals with Nuclear receptor subfamily 1 group I member 2 (Homo sapiens) (UniProt O75469). The experiment in a line: Dual reporter qHTS for agonist of Pregnane X Receptor (hPXR) against the NCATS DSHEA and TCM libraries: Luminescence readout (AID 1920059). Further: 0% is about no effect. Put shortly:
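hPXR-Luc HepG2 cells, 2000/well in 5% charcoal-stripped FBS medium, attached 5 h, then exposed 24 h at 37C to compounds. Viability by CellTiter-Fluor, then luciferase luminescence with ONE-Glo.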

The nature of assay [17]: Dual reporter qHTS for antagonist of Pregnane X Receptor (hPXR) against the NCATS DSHEA and TCM libraries: Fluorescence Readout (AID 1920061). Further: 0% is about no effect. Put shortly:
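Rifampicin-stimulated (2 uM final) hPXR-luciferase HepG2 cells were treated for 24 h with DSNP/TCM substances. Viability came from CellTiter-Fluor fluorescence, reporter activity from ONE-Glo luminescence.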

Assay [18] can be described thus: qHTS for Inhibitors of Plasmodium falciparum (DD2) proliferation (AID 504314).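 Further: parasite DNA measured by SYBR Green fluorescence after red cell lysis; plate controls were DMSO vehicle for no effect and artemisinin wells for full effect.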 In short, it runs like this:
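Normalization used 0.29 uM artemisinin as full inhibition and DMSO as baseline. Parasitized erythrocytes were exposed to compounds for 72 h (37C, 5% CO2), then lysed with saponin/Triton buffer containing SYBR Green I.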

A short description of assay [19]: qHTS for Inhibitors of Plasmodium falciparum (GB4) proliferation (AID 504315).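 Further: 0% = DMSO vehicle and -100% = 0.29 µM artemisinin control; nearly all actives have a fitted effect of over 50% in size.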 In short, it runs like this:
(§4)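 Parasite growth measured as SYBR Green DNA fluorescence (ex 485, em 535 nm) after overnight lysis following 72 h culture at 37 °C, 0.3% parasitemia, 2.5% hematocrit. Values normalized against DMSO and 0.29 uM artemisinin controls, with plate-stack correction.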

A short description of assay [20]: qHTS for Inhibitors of Plasmodium falciparum (7G8) proliferation (AID 504316).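 Further: 0% = DMSO vehicle and -100% = 0.29 µM artemisinin full kill; nearly all actives have a fitted effect of over 65% in size.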 Put shortly: as §4
A short description of assay [21]: qHTS for Inhibitors of Plasmodium falciparum (HB3) proliferation (AID 504318).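 Further: 0% = DMSO vehicle and -100% = artemisinin control; nearly all actives have a fitted effect of over 60% in size.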 Put shortly: as §4
Assay [22] can be described thus: qHTS for Inhibitors of Plasmodium falciparum (CP250) proliferation (AID 504320).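 Further: plate controls were DMSO vehicle for no effect and 0.29 µM artemisinin control for full effect.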 In short, it runs like this: as §4
A short description of assay [23]: Counterscreen for APE1 Inhibitors: Fluorescent Dye Displacement Assay (AID 2564).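 Further: loss of thiazole orange fluorescence as the dye is displaced from duplex DNA; 0% = ThO with dsDNA and no compound and -100% = ThO without dsDNA.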 In short, it runs like this: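 Loss of Thiazole Orange fluorescence marks promiscuous DNA binders. The dye (250 nM) is mixed with 50 nM abasic-site dsDNA in pH7.5 Tris buffer containing MgCl2, then compounds are added and emission is read once.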
The target in assay [24] is Endonuclease 4 (Escherichia coli (strain K12)) (UniProt P0A6C1). The experiment in a line: Counterscreen for APE1 Inhibitors: qHTS Assay for Inhibitors of Endonuclease IV (AID 2565).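 Further: plate controls were uninhibited enzyme wells for no effect and no enzyme buffer wells for full effect.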 In short, it runs like this: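 Read-out: fluorescence rise (ex 525/em 598 nm) from incision of a TAMRA/BHQ-2 double-stranded THF abasic-site substrate (50 nM), measured kinetically; third-minus-first read difference gave reaction progress. Enzyme 2 nM.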

In assay [25] the target is DNA repair nuclease/redox regulator APEX1 (Homo sapiens) (UniProt P27695). The experiment in a line: Confirmation qHTS Assay for Inhibitors of the Human Apurinic/apyrimidinic Endonuclease 1 (APE1) (AID 2572). Further: potency means the concentration at half of the fitted maximal effect; nearly all actives have a fitted effect of over 30% in size. The conditions noted are these: purified APE1, fluorogenic abasic-site DNA cleavage. Put shortly:
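APE1 preincubated 15 min RT with compound; 50 nM TAMRA/BHQ-2 THF-abasic duplex added; kinetic fluorescence, 3 reads at 60 s intervals, Ex 525/Em 598; progress = read 3 minus read 1.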

The target is the same in assay [26]. The experiment in a line: qHTS FP-Based Assay for Inhibitors of the Human Apurinic/apyrimidinic Endonuclease 1 (APE1) (AID 2573). Further: on the % scale 0 is the no-effect control and ±100 the full control effect. From the text:
The apurinic/apyrimidinic endonuclease APE1 is the primary mammalian enzyme responsible for the removal of abasic (or AP) sites in DNA and functions centrally in the base excision DNA repair (BER) pathway. […] Thus, targeting APE1 could improve the efficacy of current treatment paradigms by promoting selective sensitization or protection of diseased and normal cells, respectively.
In order to gain insight into the mode of action of confirmed APE1 inhibitors, we implemented a miniaturized fluorescence polarization assay designed to report on compounds which competitively displace ds-DNA substrate. The fluorescence polarization assay has been implemented in 384- and 1536-well format for binding of TAMRA-labeled double-stranded DNA probe not containing a quencher. The binding of protein to DNA is inhibited by ATA, a general inhibitor of APE1 activity.
See also related primary fluorogenic assay (AID 2517). […]
Three uL of enzyme were dispensed to 1536-well Greiner black solid bottom plates. […] The plates were immediately transferred into ViewLux High-throughput CCD imager (Perkin-Elmer) in order to measure the reaction progress in kinetic mode (three reads every 60 seconds) using 525 nm excitation and 598 nm emission fluorescence protocol. The fluorescence intensity difference between the third and the first time points was used to compute reaction progress.

The text below walks through data of PubChem BioAssay (NCATS).

Values without a mark were called inactive. Inconclusive results are not listed. The list shows a part of the results. The source made the active and inactive calls. The call rests on the fitted dose curve; in most records, active means well fitted curve in the direction sought with a large enough effect; inconclusive means small, poorly fitted or top-dose-only effect, or another doubt; inactive means no such curve, though single readings can be large; an effect the other way counts as inactive or inconclusive.

Chain of Rap guanine nucleotide exchange factor 4 (Homo sapiens) (Q8WZA2 whole entry, looked up): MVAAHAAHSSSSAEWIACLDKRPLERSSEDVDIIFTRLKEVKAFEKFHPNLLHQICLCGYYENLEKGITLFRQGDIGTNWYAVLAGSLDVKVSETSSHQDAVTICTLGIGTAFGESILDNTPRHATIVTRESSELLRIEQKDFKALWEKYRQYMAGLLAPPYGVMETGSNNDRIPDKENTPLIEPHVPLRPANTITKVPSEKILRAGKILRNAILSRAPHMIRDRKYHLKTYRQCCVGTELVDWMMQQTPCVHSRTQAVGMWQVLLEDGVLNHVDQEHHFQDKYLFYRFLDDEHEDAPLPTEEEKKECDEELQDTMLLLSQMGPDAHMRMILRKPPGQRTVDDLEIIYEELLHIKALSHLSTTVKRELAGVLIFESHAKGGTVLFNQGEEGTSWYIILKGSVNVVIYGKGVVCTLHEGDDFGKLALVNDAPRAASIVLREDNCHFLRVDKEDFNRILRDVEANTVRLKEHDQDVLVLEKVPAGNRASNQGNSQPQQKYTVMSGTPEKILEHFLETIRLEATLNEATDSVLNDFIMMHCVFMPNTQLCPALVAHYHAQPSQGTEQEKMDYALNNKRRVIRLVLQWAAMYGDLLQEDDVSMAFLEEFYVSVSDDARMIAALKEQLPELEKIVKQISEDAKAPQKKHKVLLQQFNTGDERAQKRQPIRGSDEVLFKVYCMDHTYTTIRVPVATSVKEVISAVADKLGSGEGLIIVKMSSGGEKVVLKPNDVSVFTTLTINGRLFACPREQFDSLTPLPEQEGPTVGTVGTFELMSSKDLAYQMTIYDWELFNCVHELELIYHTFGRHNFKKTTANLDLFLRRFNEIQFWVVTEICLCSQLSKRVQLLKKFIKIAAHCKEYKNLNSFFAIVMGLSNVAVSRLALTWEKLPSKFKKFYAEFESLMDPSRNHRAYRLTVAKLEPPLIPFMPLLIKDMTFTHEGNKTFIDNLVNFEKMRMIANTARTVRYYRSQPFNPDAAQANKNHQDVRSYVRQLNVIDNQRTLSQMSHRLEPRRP
Chain of DNA repair nuclease/redox regulator APEX1 (Homo sapiens) (P27695 whole entry, looked up): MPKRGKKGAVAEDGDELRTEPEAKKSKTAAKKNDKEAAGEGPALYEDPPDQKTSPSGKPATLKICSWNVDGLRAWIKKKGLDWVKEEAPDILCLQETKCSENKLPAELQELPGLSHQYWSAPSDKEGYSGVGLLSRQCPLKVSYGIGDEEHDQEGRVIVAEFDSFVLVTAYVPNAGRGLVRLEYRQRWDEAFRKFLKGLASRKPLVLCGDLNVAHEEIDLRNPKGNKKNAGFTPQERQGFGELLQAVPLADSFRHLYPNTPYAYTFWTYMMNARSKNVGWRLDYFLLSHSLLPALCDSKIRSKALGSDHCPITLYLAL
Chain of Cytochrome P450 2D6 (Homo sapiens) (P10635 whole entry, looked up): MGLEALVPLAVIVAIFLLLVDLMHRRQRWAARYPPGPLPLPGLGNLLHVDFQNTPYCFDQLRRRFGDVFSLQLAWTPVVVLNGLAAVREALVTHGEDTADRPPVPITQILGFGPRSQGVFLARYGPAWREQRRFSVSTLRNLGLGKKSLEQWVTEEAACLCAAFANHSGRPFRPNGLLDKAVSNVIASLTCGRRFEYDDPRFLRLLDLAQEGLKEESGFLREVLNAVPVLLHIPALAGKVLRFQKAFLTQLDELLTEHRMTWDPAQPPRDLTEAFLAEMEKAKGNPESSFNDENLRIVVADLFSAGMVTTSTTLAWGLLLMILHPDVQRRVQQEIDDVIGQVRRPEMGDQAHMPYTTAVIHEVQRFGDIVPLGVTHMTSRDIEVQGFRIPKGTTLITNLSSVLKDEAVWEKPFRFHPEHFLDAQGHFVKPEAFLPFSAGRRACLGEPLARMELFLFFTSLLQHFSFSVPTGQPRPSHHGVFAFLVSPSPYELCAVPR
Chain of Nuclear receptor subfamily 1 group I member 2 (Homo sapiens) (O75469 whole entry, looked up): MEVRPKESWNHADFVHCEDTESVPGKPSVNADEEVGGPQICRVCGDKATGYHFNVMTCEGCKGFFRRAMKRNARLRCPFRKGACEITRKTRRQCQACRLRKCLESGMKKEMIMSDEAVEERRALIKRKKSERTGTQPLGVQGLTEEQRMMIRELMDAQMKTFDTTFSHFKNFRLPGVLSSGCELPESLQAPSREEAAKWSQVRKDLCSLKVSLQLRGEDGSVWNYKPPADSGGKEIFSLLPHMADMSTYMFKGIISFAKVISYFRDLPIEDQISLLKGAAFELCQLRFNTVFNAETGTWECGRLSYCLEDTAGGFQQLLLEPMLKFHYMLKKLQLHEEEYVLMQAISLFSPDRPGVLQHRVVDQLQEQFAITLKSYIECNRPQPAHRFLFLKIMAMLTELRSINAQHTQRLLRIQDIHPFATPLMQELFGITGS
Chain of Cytochrome P450 3A4 (Homo sapiens) (P08684 whole entry, looked up, canonical isoform): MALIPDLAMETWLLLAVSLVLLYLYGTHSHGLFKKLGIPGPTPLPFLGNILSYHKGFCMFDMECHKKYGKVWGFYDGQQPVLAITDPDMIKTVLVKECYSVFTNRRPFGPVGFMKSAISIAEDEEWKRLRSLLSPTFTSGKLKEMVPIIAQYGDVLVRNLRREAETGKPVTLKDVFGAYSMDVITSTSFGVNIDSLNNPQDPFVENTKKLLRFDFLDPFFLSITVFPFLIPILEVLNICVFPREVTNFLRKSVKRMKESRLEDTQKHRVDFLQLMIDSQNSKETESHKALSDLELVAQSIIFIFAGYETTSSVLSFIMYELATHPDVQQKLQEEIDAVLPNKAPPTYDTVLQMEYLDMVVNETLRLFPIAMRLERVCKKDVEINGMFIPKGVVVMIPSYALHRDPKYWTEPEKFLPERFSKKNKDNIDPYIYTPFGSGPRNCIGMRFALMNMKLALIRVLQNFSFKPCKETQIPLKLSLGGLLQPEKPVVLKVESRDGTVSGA

Consider `O=C(/C=C/c1ccc(O)c(O)c1)O[C@@H]1C[C@](O)(C(=O)O)C[C@@H](O)[C@H]1O`, for which the Potency result in assay [1], in assay [2], in assay [4], in assay [9], in assay [10] and in assay [11] was “inactive” in each case. In addition, the Potency entry in [13] and in assay [16] was “inactive” each time. Besides, the activation in [3] is 5.11% [at 17.1 µM, percent relative to cAMP agonist control]; in [6], -1.95% [at 30.8 µM]. Further, the activity change, negative = inhibition in assay [5] was -13.1% [at 30.8 µM]. Also, the outcome in [7], in assay [8], in assay [12], in [15] and in [17] was inactive. Further, the max response in [14] is 0.087%.

As for `CCN1C(=O)N(S(=O)(=O)C(F)(F)F)[C@@H](c2ccccc2)C(C(=O)OC)=C1C`, the result in assay [18], in [19], in [20], in assay [21] and in [22] was inactive. For the same compound, the Potency entry in assay [1], in assay [2], in [3], in assay [4], in assay [5] and in assay [6] was “inactive” each time.

On to `COc1c(O)cc2oc(-c3ccc(O)c(O)c3)cc(=O)c2c1O`, for which the result in [23], in [24] and in assay [26] was inactive. The Potency in assay [25] was 6.31 µM (active); in assay [1], 10.7 µM (active). In addition, the Potency result in [2], in assay [3], in assay [4], in [5] and in [6] was “inactive” in each case.
